Data taken from PubChem BioAssay AID1159580 (chemical genetic matrix, 2015).
Hit rate of the full screen: of about 5,500 compounds, about 2,000 (36%) were called active. Inconclusive results (about 18%) are left out. Cut-off read from the data, not from the text of the source: active = normalized growth mostly below about 0.91 (no sharp cut-off); inconclusive = no clear call, values can overlap the other calls; inactive = mostly above about 0.92. The list shows a part of the results.

Assay: chemical genetic growth profiling, strain panel (AID 1159580);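 note: tested at 20 µM; growth read once vehicle control cultures reached saturation at 30 °C; 1 = growth at the plate median or of vehicle wells; lower values mean less growth of the strain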
Conditions: S. cerevisiae deletion strains, growth OD
[1] = locus YAL040C, strain CLN3, active compounds read low
[2] = locus YCL061C, strain MRC1 (second series), active compounds read low
[3] = locus YDR363W, strain ESC2, active compounds read low
[4] = locus YER002W, strain NOP16, active compounds read low
[5] = locus YJR075W, strain HOC1, active compounds read low
[6] = locus YMR263W, strain SAP30, active compounds read low
[7] = locus YNL153C, strain GIM3, active compounds read low
[8] = locus YNL175C, strain NOP13, active compounds read low
[9] = locus YNL197C, strain WHI3, active compounds read low
[10] = locus YNL224C, strain SQS1, active compounds read low
[11] = locus YOR083W, strain WHI5 (second series), active compounds read low
[12] = locus YAL021C, strain ccr4, active compounds read low
[13] = locus YAL026C, strain drs2, active compounds read low
[14] = locus YAL030W, strain snc1, active compounds read low
[15] = locus YBL061C, strain skt5, active compounds read low
[16] = locus YBR009C, strain hhf1, active compounds read low
[17] = locus YBR023C, strain chs3, active compounds read low
[18] = locus YBR171W, strain sec66, active compounds read low
[19] = locus YBR231C, strain swc5, active compounds read low
[20] = locus YBR279W, strain paf1, active compounds read low
[21] = locus YCL011C, strain gbp2, active compounds read low
[22] = locus YCL016C, strain dcc1, active compounds read low
[23] = locus YCL061C, strain MRC1, active compounds read low
[24] = locus YCL069W, strain vba3, active compounds read low
[25] = locus YCR088W, strain abp1, active compounds read low
[26] = locus YDL005C, strain med2, active compounds read low
[27] = locus YDL040C, strain nat1, active compounds read low
[28] = locus YDR001C, strain nth1, active compounds read low
[29] = locus YDR069C, strain doa4, active compounds read low
[30] = locus YDR137W, strain rgp1, active compounds read low
[31] = locus YDR159W, strain sac3, active compounds read low
[32] = locus YDR297W, strain sur2, active compounds read low
[33] = locus YDR334W, strain swr1, active compounds read low
[34] = locus YDR335W, strain msn5, active compounds read low
[35] = locus YDR392W, strain spt3, active compounds read low
[36] = locus YEL003W, strain gim4, active compounds read low
[37] = locus YEL037C, strain rad23, active compounds read low
[38] = locus YEL061C, strain CIN8 (second series), active compounds read low
[39] = locus YER015W, strain faa2, active compounds read low
[40] = locus YER016W, strain bim1, active compounds read low
[41] = locus YER111C, strain swi4, active compounds read low
[42] = locus YER155C, strain BEM2 (second series), active compounds read low
[43] = locus YFR010W, strain ubp6, active compounds read low
[44] = locus YGL167C, strain pmr1, active compounds read low
[45] = locus YGL173C, strain kem1, active compounds read low
[46] = locus YGL227W, strain vid30, active compounds read low
[47] = locus YGL240W, strain doc1, active compounds read low
[48] = locus YGL253W, strain hxk2, active compounds read low
[49] = locus YHR013C, strain ard1, active compounds read low
[50] = locus YHR027C, strain rpn1, active compounds read low
[51] = locus YHR142W, strain chs7, active compounds read low
[52] = locus YJL092W, strain hpr5, active compounds read low
[53] = locus YJL095W, strain BCK1 (second series), active compounds read low
[54] = locus YJL115W, strain asf1, active compounds read low
[55] = locus YJL129C, strain trk1, active compounds read low
[56] = locus YJL154C, strain vps35, active compounds read low
[57] = locus YJL164C, strain tpk1, active compounds read low
[58] = locus YJL166W, strain qcr8, active compounds read low
[59] = locus YJL187C, strain SWE1, active compounds read low
[60] = locus YKL160W, strain elf1, active compounds read low
[61] = locus YKR026C, strain gcn3, active compounds read low
[62] = locus YKR091W, strain srl3, active compounds read low
[63] = locus YLL001W, strain dnm1, active compounds read low
[64] = locus YLL026W, active compounds read low
[65] = locus YLL041C, strain sdh2, active compounds read low
[66] = locus YLR027C, strain aat2, active compounds read low
[67] = locus YLR221C, strain rsa3, active compounds read low
[68] = locus YLR258W, strain gsy2, active compounds read low
[69] = locus YLR262C, strain YPT6 (second series), active compounds read low
[70] = locus YLR320W, strain mms22, active compounds read low
[71] = locus YLR342W, strain FKS1, active compounds read low
[72] = locus YLR357W, strain rsc2, active compounds read low
[73] = locus YLR370C, strain arc18, active compounds read low
[74] = locus YLR384C, strain iki3, active compounds read low
[75] = locus YML120C, strain ndi1, active compounds read low
[76] = locus YMR058W, strain fet3, active compounds read low
[77] = locus YMR125W, strain sto1, active compounds read low
[78] = locus YMR129W, active compounds read low
[79] = locus YMR205C, strain PFK2, active compounds read low
[80] = locus YMR231W, strain pep5, active compounds read low
[81] = locus YNL071W, strain lat1, active compounds read low
[82] = locus YNL209W, strain ssb2, active compounds read low
[83] = locus YNL248C, strain rpa49, active compounds read low
[84] = locus YNL322C, strain KRE1 (second series), active compounds read low
[85] = locus YNR049C, strain mso1, active compounds read low
[86] = locus YOR001W, strain rrp6, active compounds read low
[87] = locus YOR070C, strain gyp1, active compounds read low
[88] = locus YOR080W, strain dia2, active compounds read low
[89] = locus YOR083W, strain WHI5, active compounds read low
[90] = locus YOR106W, strain vam3, active compounds read low
[91] = locus YOR265W, strain rbl2, active compounds read low
[92] = locus YOR270C, strain vph1, active compounds read low
[93] = locus YOR290C, strain snf2, active compounds read low
[94] = locus YPL051W, strain arl3, active compounds read low
[95] = locus YPL078C, strain atp4, active compounds read low
[96] = locus YPL106C, strain sse1, active compounds read low
[97] = locus YPL240C, strain hsp82, active compounds read low

Measured: normalized growth

CC[N+](CC)(CC)CC
inactive: [1] 1.02 | [2] 1 | [3] 0.99 | [4] 0.989 | locus YGR078C, strain PAC10, active compounds read low 1 | locus YGR229C, strain SMI1, active compounds read low 1.02 | [5] 1.02 | [6] 0.994 | locus YMR307W, strain GAS1, active compounds read low 0.991 | [7] 0.986 | [8] 0.981 | [9] 1.01 | [10] 0.997 | [11] 0.999

CC#CC1(O)CCC2C3CCC4=CC(=O)CCC4=C3C(c3ccc(N(C)C)cc3)CC21C (stereo unspecified)
inactive: [12] 0.982 | [13] 0.996 | [14] 0.989 | [15] 0.999 | [16] 0.998 | [17] 0.993 | [18] 1.01 | [19] 1 | [20] 0.993 | [21] 1 | [22] 1.01 | [23] 1.01 | [24] 1 | [25] 0.997 | [26] 1.01 | [27] 0.997 | [28] 1 | [29] 0.994 | [30] 1.01 | [31] 1.01 | locus YDR195W, strain ref2 1.07 | [32] 0.996 | [33] 1.02 | [34] 0.998 | [35] 0.966 | [36] 0.995 | [37] 0.99 | [38] 1.01 | [39] 0.996 | [40] 0.996 | [41] 1.01 | [42] 1.01 | [43] 1.03 | [44] 1 | [45] 1 | [46] 1.01 | [47] 0.987 | [48] 1 | [49] 0.995 | [50] 1 | [51] 0.997 | [52] 1 | [53] 0.998 | [54] 1.02 | [55] 0.946 | [56] 1 | [57] 0.983 | [58] 0.99 | [59] 1.02 | [60] 0.99 | [61] 0.993 | [62] 0.996 | [63] 1.01 | [64] 0.999 | [65] 1 | [66] 0.997 | [67] 0.988 | [68] 0.996 | [69] 0.96 | [70] 1 | [71] 0.995 | [72] 1.13 | [73] 0.993 | [74] 0.996 | [75] 0.998 | [76] 1.02 | [77] 1.11 | [78] 0.991 | [79] 0.998 | [80] 1 | [81] 1 | [82] 0.993 | [83] 1.07 | [84] 1.01 | [85] 1 | [86] 0.996 | [87] 0.991 | [88] 1.01 | [89] 0.976 | [90] 0.986 | [91] 0.994 | [92] 0.924 | [93] 1.04 | [94] 0.988 | [95] 1.01 | [96] 0.964 | [97] 0.985

CC#C[C@]1(O)CC[C@H]2[C@@H]3CCC4=CC(=O)CCC4=C3[C@@H](c3ccc(N(C)C)cc3)C[C@@]21C
inactive: [1] 0.978 | [2] 0.98 | locus YDR150W, strain NUM1, active compounds read low 0.981 | [3] 1.01 | [4] 1 | [5] 0.965 | [6] 0.984 | locus YNL128W, strain TEP1, active compounds read low 1.04 | [7] 0.951 | [8] 0.983 | [9] 0.998 | [10] 0.979 | locus YNL322C, strain KRE1, active compounds read low 0.965 | [11] 0.991 | locus YPL055C, strain LGE1, active compounds read low 0.99

C=CC[C@]1(O)CCC2C3CCC4=CC(=O)CCC4=C3C=C[C@@]21C (stereo partly specified)
inactive: [12] 0.989 | [13] 0.975 | [14] 0.994 | [15] 0.989 | [16] 0.988 | [17] 0.986 | [18] 0.975 | [19] 0.988 | [20] 0.996 | [21] 1.01 | [22] 0.998 | [23] 0.998 | [24] 0.999 | [25] 0.987 | [26] 0.996 | [27] 0.991 | [28] 0.995 | [29] 0.996 | [31] 0.997 | locus YDR195W, strain ref2 1.05 | [32] 0.985 | [33] 0.997 | [34] 1.01 | [36] 0.992 | [37] 0.995 | [38] 0.993 | [39] 0.997 | [40] 0.996 | [41] 0.998 | [43] 1.01 | [44] 0.992 | [45] 0.99 | [46] 0.995 | [47] 0.989 | [48] 0.985 | [49] 0.935 | [50] 0.996 | locus YHR030C, strain SLT2, active compounds read low 0.992 | locus YHR079C, strain IRE1, active compounds read low 1 | [51] 0.944 | [52] 0.984 | [53] 1 | locus YJL095W, strain BCK1, active compounds read low 0.909 | [54] 0.991 | [55] 0.91 | [56] 0.995 | [57] 1 | [58] 0.982 | [59] 0.993 | locus YJR066W, strain TOR1, active compounds read low 0.946 | [60] 0.984 | [61] 0.977 | [62] 0.996 | [63] 1 | [64] 0.995 | [65] 0.991 | [66] 1 | locus YLR113W, strain HOG1, active compounds read low 0.884 | [67] 0.986 | [68] 0.991 | [71] 0.969 | [72] 0.999 | [73] 0.982 | [74] 1 | [75] 0.98 | [76] 0.993 | [77] 1 | [78] 0.993 | [79] 0.895 | [80] 0.995 | locus YNL183C, strain NPR1, active compounds read low 0.93 | [82] 1 | [83] 1.01 | [84] 0.999 | [85] 0.997 | [86] 0.99 | [87] 0.982 | [88] 0.998 | [89] 0.994 | [90] 1.01 | locus YOR231W, strain MKK1, active compounds read low 0.985 | [91] 0.998 | [92] 0.872 | [93] 0.953 | [94] 0.988 | [95] 1.02 | [96] 1.04 | [97] 0.991 | locus YPL256C, strain CLN2, active compounds read low 0.993
active: [30] 0.806 | [35] 0.551 | [42] 0.815 | [69] 0.804 | [70] 0.838 | [81] 0.817
